Assay outcomes: PubChem, National Center for Advancing Translational Sciences (NCATS)
Compounds with a hit are over-represented: about 4.7% of the library has one in this group of screens.
TRHR agonist – activates the human TRH receptor; P34981; actives 0.18% (n = 360,000); TRHR cells, calcium flux fluo-8, FDSS agonist mode; activation, % at 2 µM; further: 0% is about no effect
Target sequence (P34981 whole entry, looked up): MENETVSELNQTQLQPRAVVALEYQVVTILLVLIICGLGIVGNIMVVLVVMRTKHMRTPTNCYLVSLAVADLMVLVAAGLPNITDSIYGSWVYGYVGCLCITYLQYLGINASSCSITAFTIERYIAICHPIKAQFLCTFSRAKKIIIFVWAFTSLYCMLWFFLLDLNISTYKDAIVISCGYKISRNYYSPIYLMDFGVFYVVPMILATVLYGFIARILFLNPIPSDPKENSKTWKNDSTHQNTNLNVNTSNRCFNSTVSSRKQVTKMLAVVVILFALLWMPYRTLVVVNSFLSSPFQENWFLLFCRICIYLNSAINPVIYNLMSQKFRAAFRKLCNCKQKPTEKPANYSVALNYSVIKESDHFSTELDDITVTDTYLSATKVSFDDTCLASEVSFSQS
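Read-out: compound-evoked intracellular calcium rise in TRHR cells, fluo-8 dye, kinetic FDSS fluorescence at 1 s/cycle following a 10-cycle baseline. Cells cultured overnight before dye loading (30 min–1.5 h, RT).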
D1 ag – agonists of human D1 dopamine receptor. P21728. HEK293 T-REx D1 cells, calcium flux, agonist mode. activation, % at 2 µM. actives 1% (n = 360,000). AID 504660; further: 0% is about no effect
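Agonism was scored from calcium flux recorded over 180 s (1 read/s) after pintool compound addition, following a 10-cycle baseline. Cells were inducible force-coupled HEK293 TREx D1, plated overnight at 30 C and loaded with no-wash calcium dye.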
TRHR PAM – TRH receptor (human) allosteric enhancement. P34981. TRHR cells, fluo-8 calcium fluorescence, EC20 TRH enhancement. enhancement, % at 2 µM. actives 0.66% (n = 360,000). AID 493056; in the data active means enhancement above about 30%; further: 0% is about no effect
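Enhancer read-out: after compound pinning and an initial kinetic agonist-mode read, an EC20 of TRH (10 nM final) was injected and fluo-8 calcium signal (Ex 480/Em 530) followed at 1 s/cycle for 100 cycles in TRHR-expressing cells.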
D1 antag – antagonists of human D1 dopamine receptor; HEK293 TREx D1 cells, calcium flux, dopamine EC80; hits give low values; AID 504652; activity change, negative = inhibition, % at 10 µM; actives 3.2% (n = 360,000); in the data active means activity change below about -30%; further: on the % scale 0 is the no-effect control and ±100 the full control effect
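Using tetracycline-induced force-coupled D1 Hek293 cells and a calcium dye, signals were followed for 180 s after compound, then for 180 s after EC80 dopamine, to detect inhibitors.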
D1 PAM – enhances dopamine response at the human D1 receptor | P21728 | HEK293 TREx D1 cells, calcium flux, dopamine EC20 potentiation | potentiation, % at 10 µM | actives 0.036% (n = 360,000); in the data active means potentiation above about 30%; further: 0% is about no effect
* marks the source's active call; other numbers are inactive results; . = no result shown. Unless noted, no stated cut-off is given here; in the data, active means activation above about 30%; inactive means the rest.

SMILES	TRHR agonist	D1 ag	TRHR PAM	D1 antag	D1 PAM
COc1ccc(N2C(=O)[C@@H]3[C@H](C2=O)[C@H](C(C)=O)N2c4ccccc4C=C[C@@H]32)cc1	0	1	6	0	-8
COc1ccc(-c2cc(C)no2)cc1S(=O)(=O)Nc1c(C)cc(C)cc1C	0	3	7	9	-2
Cc1cc(-n2c(SCC(=O)Nc3ccc(Br)cc3)nc3n[nH]c(C)c3c2=N)ccc1Cl	1	1	-1	-2	-7
Cc1ccc2c(c1)N(CC(=O)O)C(=O)CO2	0	2	-5	-30*	-5
COc1cccc(-c2c(C(=O)N/N=C/c3ccoc3)nnn2-c2nonc2N)c1	2	77*	25	9	0
CC(=O)Nc1ccc(C(=O)NC2CCSc3ccccc32)cc1 (stereo not drawn)	0	1	-1	-16	-8
CCn1c(CSc2nc(C)cc(C)n2)nnc1SCC(=O)Nc1nc(-c2ccccc2)cs1	3	37*	-2	4	0
Cc1nc2ccccc2n1CC(O)COC1CCCCC1 (stereo not drawn)	0	5	-21	-72*	-11
C=C1CCC[C@]2(C)C[C@H]3OC(=O)C(CNC(C)CCCC(C)C)[C@H]3CC12 (stereo partly drawn)	0	15	23	17	-7
O=C(CCc1ccccc1)Nc1cccc([N+](=O)[O-])c1	-1	10	-2	-13	0
C/C=C/c1ccc(OCC(=O)Nc2ccc(C(N)=O)cc2)c(OC)c1	-1	1	-1	-53*	-7
O=C(CCSCc1cccc(Cl)c1)N1CCN(c2ccc(Cl)cc2)CC1	0	5	-2	-2	-3
CCCOc1ccc(C(=O)NNC(=S)NC(=O)c2ccco2)cc1	23	186*	-3	-33*	-4
C=CCNc1ncnc2c1[nH]c1ccc(Cl)cc12	8	35*	1	.	-2
CCc1ccc(NC(=O)C2CCN(S(=O)(=O)c3c(C)noc3C)CC2)cc1	0	0	-1	-13	-4
COc1ccc(CCN2C(=O)CN=C2Nc2ccc(F)cc2)cc1OC	0	0	5	-39*	2
COc1c2ccc(C(=O)NCCCCc3ccccc3)cc2nn1C	0	3	4	-35*	-8
Cc1nn(CC(=O)NCc2ccc(OC(C)C)cc2)c(=O)c2c(C)n(-c3ccc(Cl)cc3)nc12	-1	1	-14	1	-1
Cc1cccc(NC(=O)c2c(Br)sc3c2CCCC3)c1	0	0	-9	-27	-2
COc1cccc(N2CCN(C(=O)Cn3nc(C)n4c(cc5c(OC)cccc54)c3=O)CC2)c1	0	0	9	-1	0
CCC(C)NC(=O)C1CCN(C(=O)c2cc3sccc3n2Cc2ccc(Cl)cc2)CC1 (stereo not drawn)	0	8	-4	-40*	-5
O=C(Cn1ncc2c1-c1ccccc1OC2)N1CCN(c2ccccc2)CC1	0	3	1	12	9
COc1ccc(NS(=O)(=O)c2ccc3[nH]c4c(c3c2)CCCC4)cc1OC	0	6	2	-20	-6
CN1CCc2c(sc(NC(=O)CSc3ccc(F)cc3)c2-c2nc3ccccc3s2)C1	102*	399*	-13	-22	-1
Cc1csc2nc(COc3ccc(NC(=O)COc4ccccc4F)cc3)cc(=O)n12	0	6	12	-19	-3
SMILES	TRHR agonist	D1 ag	TRHR PAM	D1 antag	D1 PAM
CC(O)CN(C)CC/C=C1/c2ccccc2CSc2ccccc21 (stereo not drawn)	2	30*	-1	-72*	-11
Cc1cc(C)cc(NC(=O)C2CCCN(c3cnccn3)C2)c1 (stereo not drawn)	-2	3	-1	9	-1
COc1ccc(NC(=O)c2cc3c(=O)n(Cc4cccs4)ccc3nc2C)c(OC)c1	-1	1	11	4	-4
COc1cc(Cl)c(C)cc1NC(=O)c1cnn(-c2ccc(F)cc2F)c1C1CCN(C(=O)OC(C)(C)C)CC1	1	0	15	-41*	-5
COc1cc(/C=N\NC(=O)c2ccc(-c3ccccc3)cc2)cc(OC)c1O	-1	0	-3	-31*	-3
O=c1[nH]c2ccc(NCc3ccc(-c4ccc(F)cc4)o3)cc2[nH]1	1	33*	-1	-6	-2
COc1ccc(-c2onc(C)c2C)cc1S(=O)(=O)Nc1cc(Cl)ccc1C	0	2	2	-14	-6
